# Compounds with a hit are over-represented: about 3.1% of the library has one in this group of screens.
# DRD3 agonist: agonists of human D3 dopamine receptor | 410,000 compounds, 0.58% hits | P35462 | AID 652048 | max activation, % | D3R DiscoveRx beta-arrestin cells, luminescence, 90 min; in the data active = max activation above about 30%; also: 0% is about no effect
# Target sequence (P35462 whole entry, looked up): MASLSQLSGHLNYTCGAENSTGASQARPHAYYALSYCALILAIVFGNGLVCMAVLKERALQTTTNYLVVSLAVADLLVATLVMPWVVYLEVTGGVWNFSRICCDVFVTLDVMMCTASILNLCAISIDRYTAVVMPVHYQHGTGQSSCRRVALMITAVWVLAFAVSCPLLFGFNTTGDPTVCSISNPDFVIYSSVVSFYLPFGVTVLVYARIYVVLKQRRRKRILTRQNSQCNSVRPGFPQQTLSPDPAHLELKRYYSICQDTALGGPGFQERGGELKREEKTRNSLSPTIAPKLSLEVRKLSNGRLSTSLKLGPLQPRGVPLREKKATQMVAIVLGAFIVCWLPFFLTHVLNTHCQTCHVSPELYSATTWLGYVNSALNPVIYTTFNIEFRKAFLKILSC
#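 Cells at 1500/well, incubated overnight, then treated with pinned compounds (dopamine as control) for 90 min at 37 degrees C. DiscoveRx reagent added for 30 - 60 minutes at room temperature; luminescence read.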
# RGS4 inhibitor: blocks human RGS4-accelerated GTP hydrolysis; 390,000 compounds, 0.039% hits; Transcreener GDP fluorescence polarization, RGS4-accelerated GTP hydrolysis; P49798; Potency, µM (highest dose often 114 µM), for the others: at the top dose activity change, negative = inhibition, usual class: inhibitors; active = well fitted inhibition curve with a large enough effect; inconclusive = small, poorly fitted or top-dose-only effect; inactive = no such curve, though single readings can be large or run the other way; also: potency is read from the fitted curve at half-maximal effect; % is scaled to controls: 0 for no effect and ±100 for the full control effect; nearly all actives have a fitted effect of over 75% in size
# Target sequence (P49798 whole entry, looked up): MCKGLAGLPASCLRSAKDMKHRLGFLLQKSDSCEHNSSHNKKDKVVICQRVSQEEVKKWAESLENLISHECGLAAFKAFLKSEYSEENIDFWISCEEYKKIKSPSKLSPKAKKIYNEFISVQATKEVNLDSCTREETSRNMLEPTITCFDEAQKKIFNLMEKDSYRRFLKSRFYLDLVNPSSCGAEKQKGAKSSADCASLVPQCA
#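 MLSMR compounds (23 nl, pin-transferred) preincubated 10 min at room temperature with a 500nM (2x) first reagent, then RGS4 at 900nM (2x) plus Transcreener GDP mix added; fluorescence polarization (620/688 nm) read before and after 90 min at 30 °C.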
# uPA generation: blocks generation of uPA at the cell surface. AID 540303. Potency, µM (doses to about 38.3 µM), for inactives: top-dose activity change, negative = inhibition, actives largely listed as inhibitors. 330,000 compounds, 0.31% hits. cell surface uPA generation assay, qHTS; active = well fitted inhibition curve with a large enough effect; inconclusive = small, poorly fitted or top-dose-only effect; inactive = no such curve, though single readings can be large or run the other way; tested in mouse RAW 264.7 cells; also: potency is read from the fitted curve at half-maximal effect; % is scaled to controls: 0 for no effect and ±100 for the full control effect; nearly all actives have a fitted effect of over 55% in size
# D3 antag: antagonists of human D3 dopamine receptor. P35462. D3R cells, DiscoveRx beta-arrestin luminescence, antagonist mode; stronger effect = lower value. max response, negative = inhibition, %. 360,000 compounds, 2.5% hits; in the data active = max response below about -50%; inconclusive = no clear call, values can overlap the other calls; also: % is scaled to controls: 0 for no effect and ±100 for the full control effect
#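 Cells expressing the human receptor were seeded at 1500 cells/well, incubated overnight at 37 degrees C in 5% CO2, then exposed to library compounds with dopamine controls for 90 minutes at 37 degrees C before luminescent detection.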
# * = called active by the depositor; i = inactive; ? = inconclusive; . = no result shown; [ ] = dose if it differs, or a comment.
SMILES,DRD3 agonist,RGS4 inhibitor,uPA generation,D3 antag
O=c1cc(N2CCCCC2)c(-c2ccccc2)nn1Cc1c(Cl)cccc1Cl,-4,-23%[11.4 µM],10%,-69*
COc1ccc(Nc2nc3ccc(Cl)cc3n3nnnc23)cc1OC,8,-22%,.,.
CN1CCN(C(=O)NC2CCCCC2)CC1,-1,-23%,-2%,-54*
Oc1ccc(N2CCN(Cc3cc4c(cc3Br)OCCO4)CC2)cc1,-17,?,-5%,-86*
COc1cccc(NC(=O)CSCc2cc(=O)c3ccc(C)c(C)c3[nH]2)c1,4,-7%,.,.
CC(=O)c1cccc(NC(=O)N2CCC(CN3CCCCC3)CC2)c1,-13,13%,.,.
O=C(CNC(=O)Cn1ccc2ccccc2c1=O)NCCCN1CCN(c2cccc(Cl)c2)CC1,-1,35%,2%,-75*
Cc1cc(-n2cccn2)ccc1CN1CCN(C2CCCC2)C(CCO)C1 (configuration not stated),-22,-10%,3%,-70*
O=C(N/N=C/c1ccc(-c2ccccc2[N+](=O)[O-])o1)c1cccnc1,-2,?,1%,-59*
COc1ccc(CN2CCN(c3ccc(F)cc3)CC2)c(OC)c1OC,-16,4%,-1%,-26
CCOc1ccc2nc(NC(=O)c3nc(SCc4ccccc4F)ncc3Cl)sc2c1,7,-3%,.,.
COc1ccc(C(=O)Nc2ccc(OCc3cc(=O)n4ccccc4n3)cc2)cc1,3,29%,.,.
Cc1cc2[nH]c3c4ccccc4nc(C)c3c2cc1C,-3,1%,10µM*,18
COc1ccccc1C1NC(c2ccccc2OC)C(C)C(=O)C1C (configuration not stated),-13,6%,.,-20
Cc1cc(N2C(=O)CC(N3CCN(c4ccc(C(=O)c5cccs5)cc4)CC3)C2=O)no1 (configuration not stated),3,-13%,-4%,-52*
COc1ccc(NC(=O)c2c(C)oc3ccc(O)c(CN4CCN(Cc5ccccc5)CC4)c23)cc1Cl,-14,13%,.,.
Cc1noc(C)c1C(=O)NCCCc1ccccc1,-6,4%,.,-25
Cc1c(C(=O)NC(=S)Nc2cccnc2)cccc1[N+](=O)[O-],-14,-1%,-1%,-65*
CC(C)c1ccc(-c2c(C#N)c(N)nc(SCC(=O)N3CCCCCC3)c2C#N)cc1,0,-25%,3%,12
CC(C)=N/N=C1/NC(=O)C(c2ccc(Cl)cc2)S1 (configuration not stated),-9,-16%,0%,-96*
CCc1nnc(NS(=O)(=O)c2ccc(NC(=S)NC(=O)c3ccc(Br)cc3)cc2)s1,-16,?,-3%,-65*
COc1ccccc1N1CCN(CC(O)c2ccccc2)CC1 (configuration not stated),-21,-17%,0%,-55*
COc1ccc(Nc2nc(-c3sc(C)nc3C)cs2)cc1,-2,-38%,?,17
Cc1ccc(S(=O)(=O)Cc2nc(-c3ccc(C(=O)NCc4ccccc4F)cc3)oc2C)cc1,.,-3%,.,.
CCCCN(C)C(=O)c1ccc2c(=O)n3nc(Nc4cc(C)ccc4C)sc3nc2c1,0,-27%,.,.
SMILES,DRD3 agonist,RGS4 inhibitor,uPA generation,D3 antag
CC[C@]12c3[nH]c4ccccc4c3CCN1C(=O)C(CC(=O)NCCCOC)C[C@@H]2C(=O)N1CCN(C(=O)C2CC2)CC1 (some centres not stated),-16,-15%,-6%,-17
Cc1ccc(-c2nnc3ccccc3c2C(=O)Nc2cccc(C(F)(F)F)c2)cc1,-3,8%,.,.
O=C(Cc1ccccc1)NCc1ccc(-n2cccc2)cc1,0,20%[11.4 µM],1.8µM*,-16
COc1cc(/C=C2\SC(=S)N(NC(=O)c3ccncc3)C2=O)ccc1O,-3,2%,-12%,-25
c1ccc(C2OC3c4cccc5cccc(c45)C3N2c2ccccc2)cc1 (configuration not stated),-5,-37%,-5%,-59*
CCOC(=O)c1ccc(NC(=O)CCCc2nc(-c3ccccc3Cl)no2)cc1,-2,-17%,.,.
COc1ccccc1C(=O)N1CCCC(C)(C(=O)NS(=O)(=O)C2CC2)C1 (configuration not stated),-3,.,.,6
CCOC(=O)C(C)Oc1cccc2c(=O)n(CC(=O)NCc3ccc(F)cc3)ccc12 (configuration not stated),-14,-7%,0.32µM*,-9
CN(C)S(=O)(=O)c1cccc(C(=O)Nc2ccc(Cl)cn2)c1,-10,0%,-20%,-77*
Cc1oc(=O)c(NC(=O)c2cccc(Cl)c2)cc1C(=O)c1ccccc1,-7,?,-11%,-63*
O=C(c1cccc(F)c1)N1CCC(c2c[nH]c3ccccc23)(c2c[nH]c3ccccc23)CC1,8,-15%,.,.
COC(=O)c1ccc(NC(=O)CC2C(=O)N(c3cccc(OC)c3)C(=O)N2Cc2cccc(OC)c2)cc1 (configuration not stated),2,10%,.,.
Cc1nc(-c2ccccc2O)n(S(=O)(=O)N(C)C)n1,31*,-21%,-2%,13
Cc1nn2c(-c3ccco3)ccnc2c1-c1ccc(Br)cc1,9,6%,.,.
COc1cccc(N(C(=O)CCl)C(C(=O)NCCc2ccccc2)c2cccs2)c1 (configuration not stated),2,-11%,-12%,5
COC(=O)c1ccccc1NC(=O)NC1CCN(Cc2ccccc2)CC1,-33,12%,.,-93*
Cc1ccc(NC(=S)NNC(=S)Nc2ccc(C)cc2)cc1,1,?,-5%,16
CCCCC(c1nnnn1CC1CCCO1)N1CCN(Cc2ccccc2)CC1 (configuration not stated),-6,-32%,3%,-78*
Cc1ccccc1CN1c2ccccc2-c2nc(SCC(=O)Nc3cc(F)ccc3F)ncc2S1(=O)=O,3,-30%,.,.
CC1CCCN(CCCNC(=O)c2ccc3c(c2)N(Cc2cccc(Cl)c2)C(=O)c2ccccc2S3=O)C1 (configuration not stated),-10,.,.,-117*
CCCN(CCO)Cc1ccc(Br)cc1,-12,-9%,5%,-12
COc1ccc(C[C@H]2CN3C(=NC[C@@H]3Cc3ccc(O)cc3)N2CCNC(=O)c2ccc(C)c(Br)c2)cc1,-67,0%,-15%,-98*
Cc1cc(Br)ccc1OCCNCc1ccccc1,-10,16%,9%,-70*
CCn1nc(C(=O)OCC(=O)c2c[nH]c3ccccc23)c2ccccc2c1=O,2,-14%,1%,14
Cc1ccc(S(=O)(=O)Nc2cc(C(=O)NCCN3CCCC3)ccc2N2CCCCC2)cc1,-26,5%,-2%,-51*
SMILES,DRD3 agonist,RGS4 inhibitor,uPA generation,D3 antag
C=C1C(=O)C23CCC4C(C)(C(=O)OC)CCCC4(C)C2CCC1(O)C3 (configuration not stated),-29,?,-9%,-106*
Clc1ccc(Cl)c(OCCCCN2CCNCC2)c1,-19,-19%,-8%,-12
O=C(Cc1cccc2ccccc12)N/N=C/c1ccc2cccc(O)c2n1,-26,-13%,-3%,-56*
CN1[C@@H]2CC[C@H]1CC(OC(=O)[C@H](CO)c1ccccc1)C2 (some centres not stated),-31,-10%,2%,-20
COc1cc(Cl)c(CN2CCCC(CO)(Cc3cccc(Cl)c3)C2)cc1OC (configuration not stated),2,17%,4%,32
COc1ccc(OC)c(S(=O)(=O)N2CCC(n3c(C)nc4cccnc43)CC2)c1,-1,-20%,.,.
